What all share (assay): DAPPL (digital affinity profiling via proximity ligation, sequencing); 10 mM Tris-HCl pH 7.5, 50 mM NaCl, 1 mM DTT, 4% glycerol, room temperature, 30 min; GST-TFs on glutathione beads, 16-mer random dsDNA library, 0.1% formaldehyde crosslink after washing; high values mean tight binding
Common to all, as to details: protein: recombinant; tags: N-terminal GST; dsDNA, one strand shown

The target in one test is T1, FLI1 (Homo sapiens, UniProt Q01543 1-452).
T1 sequence: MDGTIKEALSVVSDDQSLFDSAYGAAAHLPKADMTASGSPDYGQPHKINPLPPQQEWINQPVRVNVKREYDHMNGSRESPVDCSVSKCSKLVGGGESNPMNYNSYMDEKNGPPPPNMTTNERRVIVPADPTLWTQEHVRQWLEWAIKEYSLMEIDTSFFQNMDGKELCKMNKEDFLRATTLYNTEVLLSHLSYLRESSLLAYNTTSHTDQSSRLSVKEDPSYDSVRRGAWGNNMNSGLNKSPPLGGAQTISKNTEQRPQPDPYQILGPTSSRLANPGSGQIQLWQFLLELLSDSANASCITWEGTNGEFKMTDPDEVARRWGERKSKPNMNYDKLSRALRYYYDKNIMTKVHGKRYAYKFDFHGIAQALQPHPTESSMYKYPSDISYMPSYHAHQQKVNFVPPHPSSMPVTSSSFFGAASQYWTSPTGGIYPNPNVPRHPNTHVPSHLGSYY
The essentials: (§1)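 Human transcription factors were made in yeast as GST fusions, captured on glutathione beads and barcoded with DNA. With a tag-only sample included, the pool was incubated with 200 nmole of a random double-stranded 16-mer DNA library in Tris/NaCl/DTT/glycerol buffer at room temperature for 30 min, then crosslinked with 0.1% formaldehyde after washing, ligated by proximity, amplified and sequenced. For binding signal, each hexamer's read frequency for a factor is divided by its frequency for the tag-only sample.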

A further test deals with T2, ELK1 (Homo sapiens, UniProt P19419 1-428).
T2 sequence: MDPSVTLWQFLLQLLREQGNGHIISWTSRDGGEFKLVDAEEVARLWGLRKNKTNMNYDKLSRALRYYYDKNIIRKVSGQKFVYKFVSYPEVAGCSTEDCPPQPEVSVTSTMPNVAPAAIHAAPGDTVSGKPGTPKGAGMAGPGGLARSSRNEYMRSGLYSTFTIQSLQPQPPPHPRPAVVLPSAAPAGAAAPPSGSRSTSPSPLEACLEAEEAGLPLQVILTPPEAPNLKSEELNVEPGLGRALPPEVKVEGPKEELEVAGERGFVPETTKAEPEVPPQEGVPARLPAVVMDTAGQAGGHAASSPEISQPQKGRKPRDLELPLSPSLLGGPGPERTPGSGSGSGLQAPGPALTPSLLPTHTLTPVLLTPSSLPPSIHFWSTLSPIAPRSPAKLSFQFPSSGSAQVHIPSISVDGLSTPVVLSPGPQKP
The essentials:
as §1

A further test deals with T3, GABPA (Homo sapiens, UniProt Q06546 1-454).
T3 sequence: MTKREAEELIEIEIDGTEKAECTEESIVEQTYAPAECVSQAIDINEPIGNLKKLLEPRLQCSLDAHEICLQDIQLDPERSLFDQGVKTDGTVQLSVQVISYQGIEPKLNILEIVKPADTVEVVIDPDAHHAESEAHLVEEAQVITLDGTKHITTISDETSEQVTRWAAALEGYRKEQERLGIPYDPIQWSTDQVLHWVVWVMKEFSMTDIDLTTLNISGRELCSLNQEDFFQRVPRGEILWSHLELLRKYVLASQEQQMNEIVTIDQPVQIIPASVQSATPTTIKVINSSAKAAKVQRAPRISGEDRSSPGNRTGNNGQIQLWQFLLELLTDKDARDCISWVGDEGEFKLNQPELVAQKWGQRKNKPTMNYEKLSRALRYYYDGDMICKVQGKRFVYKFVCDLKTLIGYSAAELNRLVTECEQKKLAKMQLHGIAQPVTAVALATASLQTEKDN
Put shortly:
as §1

The next test deals with T4, ERG (Homo sapiens, UniProt P11308 1-479).
T4 sequence: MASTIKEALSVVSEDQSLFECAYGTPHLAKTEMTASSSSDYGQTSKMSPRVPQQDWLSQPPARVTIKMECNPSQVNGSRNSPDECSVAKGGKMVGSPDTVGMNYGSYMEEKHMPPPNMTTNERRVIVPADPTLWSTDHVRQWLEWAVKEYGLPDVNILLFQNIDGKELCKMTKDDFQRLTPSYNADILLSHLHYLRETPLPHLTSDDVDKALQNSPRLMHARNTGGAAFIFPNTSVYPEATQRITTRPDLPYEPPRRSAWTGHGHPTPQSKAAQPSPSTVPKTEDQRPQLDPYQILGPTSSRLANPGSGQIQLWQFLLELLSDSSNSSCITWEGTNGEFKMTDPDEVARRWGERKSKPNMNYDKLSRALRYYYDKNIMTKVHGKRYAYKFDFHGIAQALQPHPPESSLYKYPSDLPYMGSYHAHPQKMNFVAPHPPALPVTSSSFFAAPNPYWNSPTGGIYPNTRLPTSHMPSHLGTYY
The essentials:
as §1

A further test addresses ELF1 (Homo sapiens, UniProt P32519 1-619). Put shortly: as §1
Another test addresses T5, EHF (Homo sapiens, UniProt Q9NZC4 1-300).
T5 sequence: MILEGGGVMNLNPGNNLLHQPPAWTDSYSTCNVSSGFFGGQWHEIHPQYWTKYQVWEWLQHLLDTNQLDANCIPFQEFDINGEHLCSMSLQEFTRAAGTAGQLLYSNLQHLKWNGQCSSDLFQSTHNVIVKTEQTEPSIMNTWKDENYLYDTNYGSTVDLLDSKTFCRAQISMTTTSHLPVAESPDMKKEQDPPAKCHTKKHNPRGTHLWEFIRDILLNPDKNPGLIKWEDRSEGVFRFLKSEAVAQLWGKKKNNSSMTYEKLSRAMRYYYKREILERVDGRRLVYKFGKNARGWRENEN
Put shortly: as §1

A further test concerns the target SPI1 (Homo sapiens, UniProt P17947 1-270). The essentials: as §1
The target in the next test is SPIB (Homo sapiens, UniProt Q01892 1-262). Put shortly:
as §1

The target in a further test is T6, ELK3 (Homo sapiens, UniProt P41970 1-407).
T6 sequence: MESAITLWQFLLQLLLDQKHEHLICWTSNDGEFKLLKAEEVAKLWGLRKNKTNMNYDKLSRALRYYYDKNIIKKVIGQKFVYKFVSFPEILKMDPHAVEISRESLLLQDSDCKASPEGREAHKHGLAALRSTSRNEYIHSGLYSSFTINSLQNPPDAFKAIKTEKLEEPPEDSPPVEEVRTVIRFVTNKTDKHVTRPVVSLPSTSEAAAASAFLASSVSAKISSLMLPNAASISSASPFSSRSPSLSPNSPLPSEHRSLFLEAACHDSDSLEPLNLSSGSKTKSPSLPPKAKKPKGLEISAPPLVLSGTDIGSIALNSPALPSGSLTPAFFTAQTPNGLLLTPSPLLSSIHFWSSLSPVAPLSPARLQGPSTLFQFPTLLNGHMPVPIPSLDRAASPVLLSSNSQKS
Put shortly: as §1

The next test concerns the target T7, FEV (Homo sapiens, UniProt Q99581 1-238).
T7 sequence: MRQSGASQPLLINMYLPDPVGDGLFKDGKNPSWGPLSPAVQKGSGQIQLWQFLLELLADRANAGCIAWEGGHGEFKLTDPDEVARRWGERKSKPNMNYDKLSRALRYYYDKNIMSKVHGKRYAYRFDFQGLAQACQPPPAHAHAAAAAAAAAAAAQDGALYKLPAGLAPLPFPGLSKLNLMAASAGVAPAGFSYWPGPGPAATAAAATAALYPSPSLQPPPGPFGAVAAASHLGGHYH
Put shortly: as §1

The target of a further test is ETV5 (Homo sapiens, UniProt P41161 1-510). Put shortly:
as §1

Another test addresses T8, SPIC (Homo sapiens, UniProt Q8N5J4 1-248).
T8 sequence: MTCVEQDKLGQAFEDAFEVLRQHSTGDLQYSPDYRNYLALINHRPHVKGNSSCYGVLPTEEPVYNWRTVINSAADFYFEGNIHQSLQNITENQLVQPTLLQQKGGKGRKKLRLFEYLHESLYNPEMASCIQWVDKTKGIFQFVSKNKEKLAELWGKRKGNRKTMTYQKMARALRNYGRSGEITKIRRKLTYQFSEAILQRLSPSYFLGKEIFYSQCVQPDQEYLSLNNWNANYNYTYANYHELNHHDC
Put shortly:
as §1

The next test addresses ELF4 (Homo sapiens, UniProt Q99607 1-663). Put shortly: as §1
The target of the next test is T9, ELK4 (Homo sapiens, UniProt P28324-2 1-405).
T9 sequence: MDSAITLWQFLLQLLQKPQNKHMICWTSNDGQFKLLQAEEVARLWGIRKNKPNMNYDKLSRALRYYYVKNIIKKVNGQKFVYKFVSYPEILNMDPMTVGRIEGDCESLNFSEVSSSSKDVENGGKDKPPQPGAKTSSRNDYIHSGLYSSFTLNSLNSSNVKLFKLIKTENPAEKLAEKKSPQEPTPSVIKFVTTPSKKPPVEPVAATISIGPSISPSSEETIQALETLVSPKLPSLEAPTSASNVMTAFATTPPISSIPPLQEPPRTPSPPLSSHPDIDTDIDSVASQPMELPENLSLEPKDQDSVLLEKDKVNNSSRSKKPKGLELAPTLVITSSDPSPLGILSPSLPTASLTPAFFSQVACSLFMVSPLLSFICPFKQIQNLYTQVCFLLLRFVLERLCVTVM
Put shortly: as §1

For a further test, the target named is T10, ELF3 (Homo sapiens, UniProt P78545 1-371).
T10 sequence: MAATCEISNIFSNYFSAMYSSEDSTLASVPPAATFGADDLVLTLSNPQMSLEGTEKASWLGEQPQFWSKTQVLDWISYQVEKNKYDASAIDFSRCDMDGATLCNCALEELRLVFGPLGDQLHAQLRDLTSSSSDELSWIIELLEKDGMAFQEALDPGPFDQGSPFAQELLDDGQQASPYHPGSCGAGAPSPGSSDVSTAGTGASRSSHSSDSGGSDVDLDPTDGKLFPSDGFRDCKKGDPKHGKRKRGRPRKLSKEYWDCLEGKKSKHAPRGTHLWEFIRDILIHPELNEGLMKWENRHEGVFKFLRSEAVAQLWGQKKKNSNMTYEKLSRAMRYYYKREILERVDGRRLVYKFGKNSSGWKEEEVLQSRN
The essentials:
as §1

The target in a further test is ETV1 (Homo sapiens, UniProt P50549 1-477). The essentials:
as §1

The target of a further test is T11, ETV2 (Homo sapiens, UniProt O00321 1-342).
T11 sequence: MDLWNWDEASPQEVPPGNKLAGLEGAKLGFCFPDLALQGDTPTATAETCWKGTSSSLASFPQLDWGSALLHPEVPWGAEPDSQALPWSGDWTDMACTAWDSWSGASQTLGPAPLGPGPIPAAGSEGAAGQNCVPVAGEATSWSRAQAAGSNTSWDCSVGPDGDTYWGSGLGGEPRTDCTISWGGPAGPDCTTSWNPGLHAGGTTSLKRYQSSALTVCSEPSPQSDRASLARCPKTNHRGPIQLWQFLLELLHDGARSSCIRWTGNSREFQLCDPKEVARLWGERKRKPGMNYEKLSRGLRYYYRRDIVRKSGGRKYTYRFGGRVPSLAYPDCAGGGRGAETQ
The essentials:
as §1

Chain of SPIB (Q01892 whole entry): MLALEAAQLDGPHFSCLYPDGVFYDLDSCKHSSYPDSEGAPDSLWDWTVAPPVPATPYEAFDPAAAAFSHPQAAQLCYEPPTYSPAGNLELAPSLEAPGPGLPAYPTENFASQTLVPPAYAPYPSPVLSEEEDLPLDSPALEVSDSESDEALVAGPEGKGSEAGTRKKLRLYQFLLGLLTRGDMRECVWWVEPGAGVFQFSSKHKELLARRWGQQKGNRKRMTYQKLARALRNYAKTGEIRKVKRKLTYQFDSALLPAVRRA
Chain of ETV5 (P41161 whole entry): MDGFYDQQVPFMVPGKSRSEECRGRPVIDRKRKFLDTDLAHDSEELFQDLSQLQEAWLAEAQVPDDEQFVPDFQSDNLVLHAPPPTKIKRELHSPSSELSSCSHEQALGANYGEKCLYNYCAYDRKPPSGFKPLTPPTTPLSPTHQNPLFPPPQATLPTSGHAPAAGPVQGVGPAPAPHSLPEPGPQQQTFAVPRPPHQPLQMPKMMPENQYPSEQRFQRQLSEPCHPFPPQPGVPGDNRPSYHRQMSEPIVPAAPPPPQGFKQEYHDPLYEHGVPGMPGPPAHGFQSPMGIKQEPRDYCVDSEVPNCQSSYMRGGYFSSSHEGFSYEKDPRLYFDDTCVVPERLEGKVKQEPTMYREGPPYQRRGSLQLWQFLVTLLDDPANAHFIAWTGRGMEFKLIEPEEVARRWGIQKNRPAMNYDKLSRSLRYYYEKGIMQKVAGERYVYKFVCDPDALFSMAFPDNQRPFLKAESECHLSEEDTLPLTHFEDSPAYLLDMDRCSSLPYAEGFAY
Chain of ELF4 (Q99607 whole entry): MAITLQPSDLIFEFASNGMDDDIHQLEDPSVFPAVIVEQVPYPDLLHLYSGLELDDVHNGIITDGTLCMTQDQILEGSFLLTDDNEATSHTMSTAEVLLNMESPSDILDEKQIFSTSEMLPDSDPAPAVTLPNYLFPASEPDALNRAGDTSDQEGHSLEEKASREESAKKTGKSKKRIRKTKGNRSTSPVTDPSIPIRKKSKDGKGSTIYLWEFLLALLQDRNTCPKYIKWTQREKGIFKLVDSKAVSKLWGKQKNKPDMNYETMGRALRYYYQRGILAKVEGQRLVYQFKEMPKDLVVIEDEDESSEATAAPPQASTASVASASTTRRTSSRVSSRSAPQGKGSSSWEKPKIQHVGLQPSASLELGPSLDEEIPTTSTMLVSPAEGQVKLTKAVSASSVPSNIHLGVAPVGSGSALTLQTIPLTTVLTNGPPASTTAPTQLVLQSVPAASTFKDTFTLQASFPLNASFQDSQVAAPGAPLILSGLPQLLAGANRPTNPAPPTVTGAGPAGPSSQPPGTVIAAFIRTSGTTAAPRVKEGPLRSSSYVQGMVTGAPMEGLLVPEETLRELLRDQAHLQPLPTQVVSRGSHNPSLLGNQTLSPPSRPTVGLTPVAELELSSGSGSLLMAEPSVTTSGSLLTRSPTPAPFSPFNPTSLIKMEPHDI
Chain of ETV1 (P50549 whole entry): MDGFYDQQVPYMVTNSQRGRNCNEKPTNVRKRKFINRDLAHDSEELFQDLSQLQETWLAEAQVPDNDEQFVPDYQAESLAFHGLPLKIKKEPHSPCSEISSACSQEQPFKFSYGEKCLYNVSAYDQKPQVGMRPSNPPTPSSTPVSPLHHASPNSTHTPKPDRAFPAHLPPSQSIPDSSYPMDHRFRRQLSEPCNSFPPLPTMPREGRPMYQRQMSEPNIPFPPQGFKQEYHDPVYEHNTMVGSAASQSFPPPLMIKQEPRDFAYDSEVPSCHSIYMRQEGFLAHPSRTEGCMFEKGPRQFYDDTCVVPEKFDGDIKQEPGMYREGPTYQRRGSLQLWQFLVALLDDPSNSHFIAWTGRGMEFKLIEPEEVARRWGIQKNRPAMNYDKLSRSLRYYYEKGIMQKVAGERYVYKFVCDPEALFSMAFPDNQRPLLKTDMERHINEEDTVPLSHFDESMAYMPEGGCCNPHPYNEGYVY
Chain of ELF1 (P32519 whole entry): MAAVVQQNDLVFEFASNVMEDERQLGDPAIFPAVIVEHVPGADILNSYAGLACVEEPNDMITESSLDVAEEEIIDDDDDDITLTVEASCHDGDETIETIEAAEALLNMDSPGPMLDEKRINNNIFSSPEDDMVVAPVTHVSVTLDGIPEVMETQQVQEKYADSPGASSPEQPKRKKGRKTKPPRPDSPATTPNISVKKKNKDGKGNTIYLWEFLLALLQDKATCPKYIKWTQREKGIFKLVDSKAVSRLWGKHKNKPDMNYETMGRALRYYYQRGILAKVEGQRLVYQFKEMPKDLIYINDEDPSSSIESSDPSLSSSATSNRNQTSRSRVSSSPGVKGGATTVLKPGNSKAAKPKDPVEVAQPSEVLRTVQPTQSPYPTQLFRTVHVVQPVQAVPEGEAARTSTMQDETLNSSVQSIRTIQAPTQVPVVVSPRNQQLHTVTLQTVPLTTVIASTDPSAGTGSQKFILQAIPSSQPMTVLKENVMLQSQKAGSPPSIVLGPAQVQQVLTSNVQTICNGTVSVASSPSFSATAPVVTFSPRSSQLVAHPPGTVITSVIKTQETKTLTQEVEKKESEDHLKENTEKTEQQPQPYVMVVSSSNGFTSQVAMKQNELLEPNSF

In the case of ACAATG, the binding signal with FLI1 was 1.1 fold enrichment (6-mer frequency, TF over GST control); in the test with ELK1 it was 1.06 fold enrichment (6-mer frequency, TF over GST control); with GABPA, 1.17 fold enrichment (6-mer frequency, TF over GST control); in the test with ERG, 1.14 fold enrichment (6-mer frequency, TF over GST control); with ELF1, 1.15 fold enrichment (6-mer frequency, TF over GST control); with EHF, 1.09 fold enrichment (6-mer frequency, TF over GST control). Moreover, the binding signal in the test with SPI1 was 1.06 fold enrichment (6-mer frequency, TF over GST control); with SPIB, 1.16 fold enrichment (6-mer frequency, TF over GST control); in the test with ELK3, 1.08 fold enrichment (6-mer frequency, TF over GST control); in the test with FEV, 1.08 fold enrichment (6-mer frequency, TF over GST control); with ETV5, 1.11 fold enrichment (6-mer frequency, TF over GST control); with SPIC, 1.08 fold enrichment (6-mer frequency, TF over GST control). Besides, the binding signal with ELF4 is 1.13 fold enrichment (6-mer frequency, TF over GST control); with ELK4 it was 1.16 fold enrichment (6-mer frequency, TF over GST control); in the test with ELF3, 1.17 fold enrichment (6-mer frequency, TF over GST control); with ETV1, 1.07 fold enrichment (6-mer frequency, TF over GST control).
Turning to TGCTTG, the binding signal is 1.31 fold enrichment (6-mer frequency, TF over GST control) in the test with FLI1; 1.15 fold enrichment (6-mer frequency, TF over GST control) in the test with ELK1; 1.11 fold enrichment (6-mer frequency, TF over GST control) in the test with GABPA; 1.15 fold enrichment (6-mer frequency, TF over GST control) with ERG; 1.18 fold enrichment (6-mer frequency, TF over GST control) with ELF1; 1.31 fold enrichment (6-mer frequency, TF over GST control) in the test with EHF. In addition, the binding signal is 1.17 fold enrichment (6-mer frequency, TF over GST control) in the test with SPI1; 1.2 fold enrichment (6-mer frequency, TF over GST control) in the test with SPIB; 1.11 fold enrichment (6-mer frequency, TF over GST control) with ELK3; 1.09 fold enrichment (6-mer frequency, TF over GST control) in the test with FEV; 1.2 fold enrichment (6-mer frequency, TF over GST control) with ETV5; 1.31 fold enrichment (6-mer frequency, TF over GST control) with SPIC. Further, the binding signal with ELF4 was 1.12 fold enrichment (6-mer frequency, TF over GST control); with ELK4, 1.4 fold enrichment (6-mer frequency, TF over GST control); in the test with ETV2, 1.26 fold enrichment (6-mer frequency, TF over GST control); with ETV1, 1.21 fold enrichment (6-mer frequency, TF over GST control).

The values are drawn from paper PMC7862700, “An all-to-all approach to the identification of sequence-specific readers for epigenetic DNA modifications on cytosine”.
